# Dicer inh: human Dicer pre-microRNA cleavage inhibition. Q9UPY3. cat-ELCCA pre-miR-21 Dicer processing, chemiluminescence; active compounds read high. z-score at 25 µM. 6% of 47,000 active. AID 1347074; in the data active = z-score above about 3, passing the limit was not always enough;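 note: plate controls were vehicle for no effect and no enzyme for full effect; higher signal means more uncleaved substrate so more Dicer inhibition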
# * = called active by the depositor. The full list was thinned out, with hits kept by preference.
SMILES,Dicer inh
COc1cc(/C=N/Nc2nc3ccccc3s2)cc(OC)c1OC,3.5*
COc1cccc(N2CC(=O)N(N)CC2=O)c1,3.8*
Clc1ccccc1CN1CCN(Cc2cccnc2)CC1,1.4
N#C/C(=C\NCc1cc(C(F)(F)F)cc(C(F)(F)F)c1)S(=O)(=O)c1ccc(Cl)c(Cl)c1,-1.7
CCOc1nc2ccccc2nc1OCC,0.29
CCn1c(-c2cccs2)n[nH]c1=S,1.6
Cc1ccc(S(=O)(=O)NNC(=S)Nc2c(Cl)cccc2Cl)cc1,-0.42
Cc1ccc(N2C(=O)C3C4c5ccccc5C(C(=O)O)(c5ccccc54)C3C2=O)cc1 (configuration not stated),1.6
CS(=O)(=O)N(CC(=O)N1CCc2ccccc2C1)c1cccc2ccccc12,1.7
Cn1c(NC2CCCC2)nc2c1c(=O)n(Cc1ccc(F)cc1)c(=O)n2C,-2.2
CCCC(=O)N(c1ccc2oc(=O)sc2c1)S(=O)(=O)c1ccc(OCC)cc1,-0.94
N#CC1=CNc2ccccc2N=C1N,0.36
N/C(=N\O)c1snnc1-c1ccccc1,-0.08
Fc1cccc(CSc2ncc3ccccn23)c1,2
N#Cc1cccnc1N1CCN(C(=O)Nc2ccccc2)CC1,2.8
CS(=O)(=O)Nc1nc2n(n1)C(c1ccc(F)cc1)C=C(c1ccc(Cl)cc1)N2 (configuration not stated),2.4
Cn1c(=O)[nH]c(=O)c2c1nc(NCCO)n2CC(O)COc1ccccc1 (configuration not stated),0.01
COc1ccc(N(C2C=CS(=O)(=O)C2)S(=O)(=O)c2ccc(Cl)cc2)cc1 (configuration not stated),-1
O=C(c1cccnc1)N(c1ccc2oc(=O)sc2c1)S(=O)(=O)c1cccc2cccnc12,4.1*
Cc1ccc(F)cc1NC1OC(=O)c2ccccc21 (configuration not stated),-1.4
S=C(NCc1ccccc1Cl)Nc1cc(Cl)c(Cl)cc1Cl,1.4
O=C1COCC(=O)N1CCc1c[nH]c2ccccc12,-1.2
CCOC(=O)c1cc(C)nn1-c1nc2ccc(Cl)cc2s1,2.5
CCOc1cc(/C=N/NC(=O)CC#N)ccc1O,-0.37
CCOC(=O)/C(C#N)=C/c1ccc(Cl)c(Cl)c1,0.94
SMILES,Dicer inh
O=C(CC1(O)C(=O)Nc2ccccc21)c1cccc2ccccc12 (configuration not stated),5.2*
O=c1[nH]c2ccccc2c2ccccc12,-0.32
CSc1sc(C(=O)O)c(N)c1S(=O)(=O)C(C)C,-1.3
O=C(NNc1cc(Cl)ccc1Cl)C1CCCS1 (configuration not stated),1.6
COc1ccc(-c2noc(Cc3ccccc3)n2)cc1OC,-2.1
Brc1ccc(-c2nc(-c3ccccn3)no2)cc1,2.1
C=CCNC(=S)SCCN,-1.8
COc1ccc(/C(O)=C2\C(=O)C(=O)N(CCN(C)C)C2c2ccc(OC)c(OC)c2)cc1 (configuration not stated),1.4
COc1ccccc1-c1nnc(SCC(=O)c2ccc(Cl)cc2)n1C,-1.3
O=c1cc(C(F)(F)F)nc(SCc2c(F)cccc2Cl)[nH]1,-0.17
CCOC(=O)c1c(NC(=O)C(Cl)(Cl)Cl)nc(SC)n1-c1ccccc1OC,-1.7
Cn1c(=O)c2c(NCc3ccccc3)cc(=O)n(-c3ccccc3)c2n(C)c1=O,0.68
CCCS(=O)(=O)N1CCN(Cc2ccc(Br)cc2)CC1,2.4
COc1ccc(Cc2nnc(N)o2)cc1OC,0.68
NS(=O)(=O)c1ccc(Nc2nc(-c3cccnc3)cs2)cc1,1.4
O=C(CCC(=O)OCC(=O)c1cccs1)Nc1cccc2cccnc12,4.3*
C#CCSc1nc(C(OC)OC)c(C(=O)OC)cc1C#N,-0.41
Cc1nc2sc3c(N4CCOCC4)ncnc3c2c2c1COC(C)(C)C2,1.9
O=[N+]([O-])c1ccc(N2CC=CCC2)nc1,-0.2
CCOC(=O)c1c(NC(C)=O)sc(C(=O)CC)c1C,6.1*
COc1ccc(-c2nc(=S)c3c(n2CCCN(C)C)CC(C)(C)OC3)cc1,3.1*
Cc1cc(C)n(S(=O)(=O)c2ccc(-c3ccccn3)s2)n1,-1.2
CCOC(=O)NC(=S)Nc1ccsc1C(=O)OC,-0.36
COc1ccc(Nc2n[nH]c(N)n2)cc1,5.6*
COc1ccc(CS/C(N)=N/N)cc1,0.87
SMILES,Dicer inh
Cc1[nH]ncc1-c1nc(-c2ccc(Cl)cc2)no1,-0.2
COC(=O)CN1C(=O)C(=O)c2ccccc21,-1.6
CCOC(=O)/C(C)=N/Nc1ccc(F)cc1F,-0.65
O=[N+]([O-])c1ccc(OCc2ccccc2)cc1/C=C\N1CCCC1,3*
Nc1ccc(-c2nc3cc(N)ccc3n2-c2ccccc2)cc1,3.4*
COC(=O)c1sc(N2C(=O)c3oc4ccccc4c(=O)c3C2c2ccccc2F)nc1C (configuration not stated),0.39
CN1C/C(=C\c2ccccc2)C(=O)/C(=C/c2ccccc2)C1,-1.6
CCCc1cc(-c2n[nH]c(C)c2-c2ccc(C(=O)OCC)o2)c(O)cc1O,3.9*
COc1ccc(NC(=O)CC2C(=O)NCCN2C(=O)Nc2ccc(OCc3ccccc3)cc2)cc1 (configuration not stated),1.7
FC(F)(F)c1cccc(NC(=S)Nc2cccc(C(F)(F)F)c2)c1,0.22
CCOc1cc(S(=O)(=O)Nc2ccccn2)ccc1Cl,0.95
CSc1ccc([N+](=O)[O-])cc1C(=O)/C=C/N(C)C,6.2*
COc1ccccc1-c1nnc(SC)n1-c1ccccc1,0.2
Cc1nc2ccc(Br)cc2c(C(=O)O)c1I,1
C(=N\Nc1nc2ccccc2s1)/c1ccco1,3.8*
Cn1c2c(c(=O)n(C)c1=O)CN(CCO)CN2,-3.4
COc1ccc(C(Nc2cc(C)ccn2)c2ccc3cccnc3c2O)cc1OC (configuration not stated),11*
O=C(/C=C/c1ccccc1)NC(=S)Nc1cc(C(F)(F)F)cc(C(F)(F)F)c1,-0.04
COc1cc(C2Oc3c(OC)cccc3C3CC(c4ccccc4O)=NN32)ccc1O (configuration not stated),2.6
O=C(CSc1nnc2scc(-c3ccccc3)n12)Nc1nsc(-c2ccccc2)n1,0.12
Cc1c(NC(=S)Nc2ccccc2Cl)c(=O)n(-c2ccccc2)n1C,-0.96
CCOC(=O)c1c[nH]c2ccc(F)c(C#N)c2c1=O,0.23
O=C(NCCCn1ccnc1)c1ccc2c(c1)OCO2,-0.26
Cc1cc(=O)n(-c2ccc(O)cc2)[nH]1,-7.2
N#CC(=NCCC1=CCCCC1)C1=C(O)c2ccccc2C1=O,-0.31
SMILES,Dicer inh
CCS(=O)(=O)c1nc2ccccc2n1Cc1ccc(C(C)(C)C)cc1,0.58
CC(C)Oc1c(N2CCOCC2)c(=O)c1=O,5.3*
NNC(=O)c1ccc([N+](=O)[O-])cc1Cl,-0.83
CCCCOC(=O)c1c(C)n(S(C)(=O)=O)c2ccc(NS(C)(=O)=O)cc12,1.5
COc1ccc(OCCC(=O)N/N=C/C=C/c2ccccc2)cc1,0.85
O=C(Nc1nccs1)c1cc2ccccc2o1,-3.5
CC(C)NC(=O)O/N=C(\N)CSc1nccn1C,0.1
Cc1cc(Cl)ccc1NC(c1ccccn1)c1ccc2cccnc2c1O (configuration not stated),9.1*
CSc1nc2cc(C)nn2c(-c2ccccc2Cl)c1C#N,5.2*
COc1ccc(Cc2nc(S(=O)(=O)c3ccc(Cl)cc3)c(N3CCOCC3)o2)cc1,-8.6
